# PubChem BioAssay AID589 (National Center for Advancing Translational Sciences (NCATS), 2007)
# Screen size: about 59,000 compounds; about 6,200 (11%) were called active. About 9% were inconclusive and are not listed. Cut-off read from the data, not from the text of the source: active = max dye-equivalent concentration above about 10 nM; inconclusive = mostly about 1.1 nM to 9.6 nM; inactive = weaker than that. The list comes from a sample in which actives are over-represented; it also holds similar structures and randomly drawn compounds. Some structures have more than one record in an assay (separate samples or runs), and their calls can disagree.
# Test: qHTS Assay for Spectroscopic Profiling in 4-MU Spectral Region
# Conditions: compound autofluorescence, 340/450 nm, 4-MU equivalents; active compounds read high
# Summary of the method: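 Compounds in 100 mM Tris, pH 8.0, sat 15 min at room temperature before fluorescence was read at 340 nm excitation/450 nm emission; a per-plate six-point 4-MU standard curve converted signals to dye-equivalent concentration at each compound concentration.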
SMILES,max dye-equivalent concentration,outcome
CCc1cc2c(=O)c(-c3ccon3)c(N)oc2cc1OC,inactive,
CN(C)/C=C/c1c(C#N)c(=O)ncn1Cc1ccccc1,inactive,
Cc1ccc(Oc2ccc(N)cc2)cc1,inactive,
Cc1cc(NC(=O)c2cc(-c3cccs3)on2)nn1Cc1ccc(Cl)cc1,inactive,
CC(=O)c1c(C)n(-c2ccc(N(C)C)cc2)c2ccc(OCC(N)=O)cc12,inactive,
CC1(c2ccccc2Cl)NC(=O)N(CC(=O)NC(=O)NCc2ccco2)C1=O (stereo not drawn),inactive,
COc1ccc(CNc2ncncc2-c2ccccc2OC)c(OC)c1,inactive,
CC12CCC(C(=O)N3CCN(c4ncccn4)CC3)(c3nc4ccccc4nc31)C2(C)C (stereo not drawn),inactive,
COc1ncnc2c1N=C1CC(C)(C)CC(N)=C1S2,inactive,
O=S(=O)(NCc1ccc2c(c1)OCO2)c1cccc2nsnc12,inactive,
COc1ccc2[nH]c(=O)c(CN(Cc3nnnn3CCc3ccccc3)CC3CCCO3)cc2c1 (stereo not drawn),360 nM (active),
C=C(Br)Cn1c(CCCC)nc2ccccc21,inactive,
CCC(=O)Nc1ccc(C(=O)Nc2ccc3c(c2)C(=O)N(CC2CCCO2)C3=O)cc1 (stereo not drawn),120 nM (active),
O=C(COc1ccccc1F)NC1CC1,inactive,
COc1ccccc1CNC(=O)C1CCN(c2nc3ccccc3o2)CC1,inactive,
CCOc1ccc(C(C)C)cc1S(=O)(=O)n1nc(C)cc1C,inactive,
COc1ccc(OC)c(NC(=O)CN2CCN(C(=O)c3ccco3)CC2)c1,inactive,
O=C(Cn1cc(C(=O)c2cccs2)c2ccccc21)NCc1cccs1,29 nM (active),
CCOC(=O)CSc1nnc(-c2ccco2)n1C,inactive,
CC(=O)Nc1nonc1-c1nc2ccccc2n1Cc1ccccn1,inactive,
c1ccc(CCc2nc(-c3ccncc3)no2)cc1,inactive,
CCN(CC)CCN1C(=O)C(=O)/C(=C(/O)c2ccc(OC)c(OC)c2)C1c1ccccn1 (stereo not drawn),33 nM (active),

SMILES,max dye-equivalent concentration,outcome
CN1CCN(c2ncc3nc(-c4ccc(Cl)cc4)c(=O)n(-c4ccccc4)c3n2)CC1,52 nM (active),
COc1ccc(C2C3=C(CC(C)(C)CC3=O)Oc3ncn4nc(-c5cccnc5)nc4c32)cc1OC (stereo not drawn),inactive,
CCNc1ncc2nc(CCc3ccccc3)c(=O)n(-c3ccc(OC)cc3)c2n1,12 nM (active),
O=C(OCC(=O)N1CCCC1)c1ccco1,inactive,
Cc1cc(C(=O)OCC(=O)NCc2ccco2)c(C)n1-c1ccccc1,inactive,
C[C@@H]1CC[C@H]2[C@H](C)[C@H]3[C@H](C[C@H]4[C@@H]5CC=C6C[C@@H](O)CC[C@@]6(C)[C@@H]5C[C@@H](O)[C@]34C)N2C1,inactive,
Cc1cccc(CNc2cc(-c3ccccc3Cl)ncn2)c1,inactive,
Cc1ccc(C(=O)Nc2nnc(-c3cccs3)s2)cc1C,73 nM (active),
O=C1CC(c2cccc(F)c2)C2=C(CCCC2=O)N1 (stereo not drawn),inactive,
Cc1noc(C)c1C(=O)NC(C)c1ccc2c(c1)OCO2 (stereo not drawn),inactive,
COc1ccc(CNC(=O)c2c(C)cc(=O)oc2C)cc1OC,inactive,
COc1ccc2[nH]cc(CCNc3ncnc4ccc(-c5ccccc5CN(C)C)cc34)c2c1,inactive,
Cc1cc(C)nc(NC2=NCC(=O)N2c2ccc(Cl)cc2)n1,inactive,
Cn1c(=O)c2c(nc(OCc3cccnc3)n2Cc2ccccc2)n(C)c1=O,inactive,
COc1ccccc1-c1nc(N2CCN(C)CC2)c2ccccc2n1,inactive,
CCOC(=O)CCCNC(=O)CN1C(=O)NC(CCc2ccccc2)C1=O (stereo not drawn),inactive,
Cn1c(=O)c2c(nc(CN3CCOCC3)n2Cc2ccccc2)n(C)c1=O,inactive,
O=C(Nc1ccc2c(c1)OCCO2)c1ccncc1,inactive,
Cc1ccccc1OCCC(=O)Nc1c(C)n(C)n(-c2ccccc2)c1=O,inactive,
CCOc1ccc(CNC(=O)C2CCC(=O)N2C2CCCC2)cc1OC (stereo not drawn),inactive,
CCOc1ccc2[nH]c(=O)c(CN(Cc3nnnn3CCc3ccccc3)CC3CCCO3)cc2c1 (stereo not drawn),76 nM (active),
O=C(NCC(F)(F)F)Nc1nnc(C(F)(F)F)s1,inactive,

SMILES,max dye-equivalent concentration,outcome
CC(c1ccco1)N(C(=O)c1ccc(S(=O)(=O)N2CCCCC2)cc1)c1ccccn1 (stereo not drawn),inactive,
CCOc1cccc(NC(=O)C2CCCN(S(=O)(=O)c3ccc(OC)cc3)C2)c1 (stereo not drawn),inactive,
O=C(Nc1ncc2c(n1)CC(c1ccco1)CC2=O)c1ccc(Cl)cc1 (stereo not drawn),inactive,
Cc1ccc(C(c2nnnn2CS(=O)(=O)c2ccc(C)cc2)N2CCC(C(N)=O)CC2)cc1 (stereo not drawn),inactive,
O=C(CNCCO)NC12CC3CC(CC(C3)C1)C2,inactive,
Cc1ccc(/C(=C/CN2CCCC2)c2ccccn2)cc1,inactive,
CCCCOc1ccccc1/C=c1/sc2nc(-c3oc4ccccc4c3C)nn2c1=O,inactive,
COc1ccc2[nH]c3ccc(OC)cc3c2c1,200 nM (active),
CC1=NCCN1S(=O)(=O)c1ccc(Br)c(C)c1,inactive,
O=c1[nH]c(=O)n(Cc2ccco2)c2c1C(C(F)(F)F)(C(F)(F)F)N=C(c1ccco1)N2,18 nM (active),
O=C(O)C1C2C=CC(C2)C1C(=O)N1CCN(CCO)CC1 (stereo not drawn),inactive,
CC(C)NC(=O)N1CCCC2(CCN(C(=O)c3cccn3C)CC2)C1,inactive,
COc1ccc(C(c2nnnn2Cc2cccs2)N2CCN(c3ccccc3)CC2)cc1OC (stereo not drawn),inactive,
CC(C)OCCCNc1nc2c(c(=O)n(Cc3ccccc3F)c(=O)n2C)n1C,inactive,
O=C(CC1Nc2ccccc2NC1=O)Nc1ccccc1 (stereo not drawn),89 nM (active),
Cc1ccc(S(=O)(=O)NC(=O)NN2C[C@H]3CCC[C@@H]3C2)cc1,inactive,
COc1ccc(S(=O)(=O)N2CCCC(C(=O)N3CCN(C)CC3)C2)cc1C (stereo not drawn),inactive,
CCOc1ccc(NC(=O)CC2NCCNC2=O)cc1 (stereo not drawn),inactive,
CCc1nnc(NS(=O)(=O)c2ccc(NS(=O)(=O)c3ccccc3)cc2)s1,inactive,
COc1ccc2[nH]cc(CCNc3cc(-c4ccccc4CN(C)C)ncn3)c2c1,inactive,
O=C(COc1cccc(-n2cnnn2)c1)NCCC1=CCCCC1,inactive,
CCCn1c(=NC(C)=O)c(C(=O)OCC)cc2c(=O)n3ccccc3nc21,3500 nM (active),

SMILES,max dye-equivalent concentration,outcome
CCOc1ccccc1-n1c(SCC(=O)N2CCCC2)nnc1-c1ccoc1C,inactive,
COc1cc(C(=O)Nc2oc(-c3ccccc3)c(-c3ccccc3)c2C#N)cc(OC)c1OC,11 nM (active),
c1ccc(CSc2nnc(-c3ccco3)n2Cc2ccccc2)cc1,inactive,
O=C(c1cccs1)N1CCN(C(=O)N2CCOCC2)CC1,inactive,
CCOc1cc(S(=O)(=O)NC2CC(C)(C)NC(C)(C)C2)ccc1F,inactive,
CCC(C(=O)NC1CCCC1)N(C(=O)c1snc(C(N)=O)c1N)c1ccc2c(c1)OCCO2 (stereo not drawn),inactive,
CC(C)OC(=O)C(C#N)c1nc2ccccc2nc1N1CCN(Cc2ccccc2)CC1 (stereo not drawn),inactive,
O=C(COC(=O)c1ccc(Oc2ccccc2)cc1)Nc1nnc(-c2ccccc2)o1,inactive,
Cc1ccc(OCc2nc(C#N)c(N3CCCC3)o2)cc1,inactive,
CCS(=O)(=O)n1nc(-c2ccc(OC)cc2)nc1SC,inactive,
Cc1ccc(NC(=O)c2nc[nH]c2C(=O)N2CCCCC2)c(C(=O)c2ccccc2)c1,inactive,
O=C(O)[C@H](CCc1ccccn1)c1ccccc1,inactive,
CCN(CC)S(=O)(=O)c1ccc2[nH]cc(C(=O)NCCc3ccccc3)c(=O)c2c1,inactive,
CC(=O)c1c(N2CCOCC2)nc(=S)n(-c2cc(C)ccc2C)c1C,inactive,
Cc1cc(C)c2c(n1)nn1c(-n3ccnc3)cc(C)nc21,240 nM (active),
Cc1ccc(C(=O)N2CCCCCC2)cc1Br,inactive,
CC(C)Cn1c(N)c(C(=O)NCc2cccs2)c2nc3ccccc3nc21,280 nM (active),
O=C(NCc1ccco1)c1cc2sccc2n1Cc1ccc(F)cc1,inactive,
COc1cc(C(=O)N(Cc2ccc(N(C)C)cc2)C2CCS(=O)(=O)C2)cc(OC)c1OC (stereo not drawn),inactive,
COc1ccccc1-c1cc(C(=O)NCCCn2ccnc2)no1,inactive,
O=C1CSC(=O)N1CCOCCN1C(=O)CSC1=O,inactive,
CNCC[C@H](Oc1ccc(C(F)(F)F)cc1)c1ccccc1,13 nM (active),inactive

SMILES,max dye-equivalent concentration,outcome
C=CCn1c(=O)c2ccccc2n2c(SCC(=O)N3CCCc4ccccc43)nnc12,inactive,
COc1ccc(OC)c(C(=O)CSc2nnc(-c3cccs3)o2)c1,150 nM (active),
Clc1ccc(C=Nc2ccc3c(c2)Cc2ccccc2-3)c(Cl)c1,inactive,
CCN(CC)S(=O)(=O)c1cc(C(=O)Nc2ccccn2)ccc1C,inactive,
Cc1ccc(C)c(S(=O)(=O)N2CC(=O)Nc3ccccc32)c1,inactive,
N#CC(C(=O)c1ccc(S(=O)(=O)N2CCCCCC2)cc1)c1nc2ccccc2[nH]1 (stereo not drawn),24 nM (active),
CC(C)(C)OC(=O)c1c(N)n(CCCN2CCCC2=O)c2nc3ccccc3nc12,6400 nM (active),
O=S(=O)(O)c1ccc(O)c2ncccc12.O=S(=O)(O)c1ccc(O)c2ncccc12.[Zn],inactive,
O=C(CN1CCOCC1)Nc1ccc(NC(=O)CN2CCOCC2)c(Cl)c1,inactive,
CS(=O)(=O)N1CCC2(CC1)CN(Cc1ccccc1)C2,inactive,
CN(C)c1ccnc2sc3c(=O)n(Cc4ccccc4)cnc3c12,28 nM (active),
Cc1ccc(C(=O)COc2cccc(NC(=O)c3ccco3)c2)cc1,inactive,
Cn1c(=O)c2c(nc(NCCc3ccccc3)n2Cc2ccccc2)n(C)c1=O,inactive,
CCN(CC)S(=O)(=O)c1cccc(C(=O)Nc2cc(C)nn2-c2nc(C)cc(C)n2)c1,inactive,
Cc1cccc(Cn2c(SCCO)nc3c2c(=O)n(C)c(=O)n3C)c1,inactive,
O=C(O)[C@@H]1[C@@H](C(=O)O)[C@]23C[C@@]2(C(=O)O)[C@]2(C(=O)O)CCC3=C3CCCC312,inactive,
CS(=O)(=O)N(Cc1nc2sc3c(c2c(=O)[nH]1)CCCC3)C1CCCCC1,34 nM (active),
COC(=O)Nc1ncc(CN2C(=O)c3ccccc3C2=O)s1,inactive,
CC(=O)NC1=NC(=O)CS1,inactive,
